# Inconclusive results are not listed. The source made the active and inactive calls.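 The calls were made as follows, unless noted: active = normalized viability below 100% at a tested concentration; inactive = the rest.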
# How the values were obtained:
# [1] = Wnt pathway potentiators raising nuclear beta-catenin – imaging, WNT3A-conditioned medium, mouse C2C12, NPC library, primary screen (AID 1117326; in the data active = nuclear beta-catenin stimulation mostly above about 4.2%, no sharp cut-off; inactive = mostly below about 10%); details: stronger effect = higher value
# [2] = stimulators of insulin release from INS-1E, primary screen, cell-based, 5 mM glucose, NPC library (AID 1117329;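 active = compound raises insulin release from rat beta cells at 5 mM glucose, no numeric limit stated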); details: rat INS-1E insulin secretion, at 10 µM, stronger effect = higher value
# [3] = growth inhibition of GSK3B-pretreated HCT116 cells – cell-based, CellTiter-Glo, 0.2 to 20 µM (AID 1117336;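 active = compounds lowering colon cancer cell viability after pretreatment blocking the GSK3B kinase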); details: HCT116 viability after GSK3B inhibitor, at 20 µM, stronger effect = higher value
# [4] = inhibition of endothelial tube formation, primary screen, imaging, VEGF stimulated, CD31 staining, tube area, NPC library (AID 1117340;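 active = compound that reduces growth-factor-driven endothelial tube area in a mixed cell culture, no cutoff stated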); details: VEGF-stimulated ADSC/ECFC co-culture, at 10 µM, stronger effect = higher value
# [5] = GLP1 release stimulators, primary, NCI-H716, NPC library (AID 1117341;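 active = compound raises GLP1 secretion from the human gut endocrine cells, with no numeric limit stated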); details: NCI-H716 cells, at 10 µM, stronger effect = higher value
# [6] = HCT116 colon cancer cell growth inhibition, primary screen, CellTiter-Glo luminescence, NPC library (AID 1117342;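 active = compounds that lower survival of HCT116 colon cancer cells in the luminescence readout, no numeric limit stated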); details: at 20 µM (top of the series)
# [7] = reduced SW480 viability measured with CellTiter-Glo, NPC library, primary (AID 1117343;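 active = compounds that lower viability of the colon cancer cells in the luminescence readout, with no numeric limit stated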); details: CellTiter-Glo luminescence; at 20 µM (top of the series) unless noted
# [8] = NPC library primary testing for decreased DLD-1 cell viability via CellTiter-Glo (AID 1117346;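 active = compounds that lower survival of DLD-1 colon cancer cells in the luminescence readout, no cutoff given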); details: DLD-1 viability, CellTiter-Glo luminescence; at 20 µM (top of the series)
# [9] = viability loss in pontine glioma line – cell-based, SU-DIPG-XVII, MIPE5.0, CellTiter-Glo, qHTS, dose response (AID 1347060; cut-off not given, nearly all actives have AC50 up to about 26 µM;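 as to AC50: cells exposed to compound for 48 hours before viability readout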); details: CellTiter-Glo ATP luminescence
# [10] = viability loss in pontine glioma line – cell-based, SU-DIPG-XIII, MIPE4.0, CellTiter-Glo, qHTS, dose response (AID 1347061; cut-off not given, nearly all actives have AC50 up to about 37 µM;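 also: cells exposed to compound for 48 hours before readout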); details: CellTiter-Glo ATP luminescence
# [11] = growth inhibition of DIPG cells – cell-based, MIPE4.0 library, CellTiter-Glo luminescence, qHTS (AID 1347066; cut-off not given, nearly all actives have AC50 up to about 30 µM;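 also: cells exposed to compound for 48 hours before readout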); details: SU-DIPG-VI viability, CellTiter-Glo ATP luminescence
# [12] = tested on: Aerobactin synthetase IucA (Klebsiella pneumoniae); experiment: inhibition of K. pneumoniae IucA enzyme – biochemical, Tocris library, absorbance (AID 1345561; call rule not given here;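 also: 100% = enzyme without compound and 0% = no enzyme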); details: purified IucA enzyme assay, absorbance (OD) read-out; stronger effect = lower value;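 tested at 8 µM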
# [13] = viability loss with induced miR-34 in A549 – imaging, A549 dox-inducible miR-34, nuclei and caspase counts, primary screen (AID 1347080;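 active = compounds whose cell count with miR-34 switched on is under 0.7 times the count with it off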); details: A549 miR-34 inducible, Hoechst nuclei count, 48 h
# [14] = galactose survival enhancers in mitochondrial complex I cybrids – cell-based, galactose medium, ATP luminescence, primary screen (AID 1645843;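 active = z-score of at least 1.8 in each of two replicates, scored against plate mean and spread of sample wells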;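 also: positive z means more ATP and so rescue of galactose-driven cybrid death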); details: complex I mutant cybrid cells, 72 h, stronger effect = higher value
# [15] = drug combination growth inhibition, ovarian cancer – cell-based, oncology-focused library, rucaparib conditional, profiling panel (AID 1508598); details: patient-derived ovarian cancer cells, CellTiter-Glo viability, 144 h, stronger effect = lower value
# [16] = stronger effect = lower value, cell number ratio, induced over uninduced
# [17] = measured here: relative caspase fold change +Dox/-Dox
# [18] = measured here: total cells with miR-34 induction, stronger effect = lower value
# [19] = measured here: total cells without miR-34 induction
smiles,measurement,setting,value
CC(=O)SC[C@@H](C)C(=O)N1CCC[C@H]1C(=O)N[C@@H](Cc1ccccc1)C(=O)O,nuclear beta-catenin stimulation,[1]; at 10 µM,-0.2% (inactive)
same,nuclear beta-catenin stimulation,"[1]; stimulation, at 2 µM",-1.6%
same,insulin secretion stimulation,[2],0% (inactive)
same,viability decrease,[3],-13.4% (inactive)
same,tube area decrease,[4],7.4% (inactive)
same,GLP1 secretion stimulation,[5],0.3% (inactive)
same,inhibition of viability,[6],2.4% (inactive)
same,viability decrease (inhibition),[7],-15.3% (inactive)
same,viability decrease (inhibition),[8],-1.4% (inactive)
same,outcome,[9],inactive
same,outcome,[10],inactive
same,outcome,[11],inactive
Cl/C(=C\n1cncn1)c1ccc(Cl)cc1Cl,nuclear beta-catenin stimulation,[1]; at 10 µM,3.9% (inactive)
same,nuclear beta-catenin stimulation,"[1]; stimulation, at 2 µM",4%
same,insulin secretion stimulation,[2],2.4% (inactive)
same,viability decrease,[3],3% (inactive)
same,tube area decrease,[4],-2.8% (inactive)
same,GLP1 secretion stimulation,[5],-1.4% (inactive)
same,inhibition of viability,[6],30.3% (inactive)
same,viability decrease (inhibition),[7],13.4% (inactive)
same,viability decrease (inhibition),[8],24.2% (inactive)
same,remaining activity,[12],121% (inactive)
same,fold change,[13]; [16],0.89 (inactive)
same,fold change,[13]; [17],0.653
same,cell count,[13]; [18],8590
same,cell count,[13]; [19],9640
same,z-score,[14],-0.15 (inactive)
CCN(CC)CCNC(=O)c1c(C)[nH]c(/C=C2\C(=O)Nc3ccc(F)cc32)c1C,nuclear beta-catenin stimulation,[1]; at 10 µM,0.3% (inactive)
same,nuclear beta-catenin stimulation,"[1]; stimulation, at 2 µM",-2%
same,insulin secretion stimulation,[2],47.3% (active)
same,viability decrease,[3],108% (active)
same,tube area decrease,[4],103% (active)
same,GLP1 secretion stimulation,[5],18.2% (inactive)
same,inhibition of viability,[6],110% (active)
same,viability decrease (inhibition),[7],127% (active)
same,viability decrease (inhibition),[8],93.4% (active)
same,AC50,[9],7.42 µM (active)
same,AC50,[10],38.2 µM (active)
same,AC50,[11],21.5 µM (active)
same,fold change,[13]; [16],0.916 (inactive)
same,fold change,[13]; [17],1.17
same,cell count,[13]; [18],715
same,cell count,[13]; [19],780
same,viability,"[15]; at 0.000305 µM, OCI-C5x cells, with rucaparib 10 µM, 100% = cells with rucaparib alone",110% (inactive)
same,viability,"[15]; at 0.000305 µM, OCI-C5x cells, without rucaparib",107% (inactive)
same,viability,"[15]; at 0.000305 µM, OCI-P5x cells, with rucaparib 20 µM, 100% = cells with rucaparib alone",84% (active)
same,viability,"[15]; at 0.000305 µM, OCI-P5x cells, without rucaparib",93.8% (active)
same,viability,"[15]; at 0.00122 µM, OCI-C5x cells, with rucaparib 10 µM, 100% = cells with rucaparib alone",114% (inactive)
same,viability,"[15]; at 0.00122 µM, OCI-C5x cells, without rucaparib",102% (inactive)
same,viability,"[15]; at 0.00122 µM, OCI-P5x cells, with rucaparib 20 µM, 100% = cells with rucaparib alone",98.6% (active)
same,viability,"[15]; at 0.00122 µM, OCI-P5x cells, without rucaparib",88.3% (active)
same,viability,"[15]; at 0.00488 µM, OCI-C5x cells, with rucaparib 10 µM, 100% = cells with rucaparib alone",113% (inactive)
same,viability,"[15]; at 0.00488 µM, OCI-C5x cells, without rucaparib",108% (inactive)
same,viability,"[15]; at 0.00488 µM, OCI-P5x cells, with rucaparib 20 µM, 100% = cells with rucaparib alone",96.3% (active)
same,viability,"[15]; at 0.00488 µM, OCI-P5x cells, without rucaparib",97.4% (active)
same,viability,"[15]; at 0.0195 µM, OCI-C5x cells, with rucaparib 10 µM, 100% = cells with rucaparib alone",115% (inactive)
same,viability,"[15]; at 0.0195 µM, OCI-C5x cells, without rucaparib",99.1% (active)
same,viability,"[15]; at 0.0195 µM, OCI-P5x cells, with rucaparib 20 µM, 100% = cells with rucaparib alone",98.7% (active)
same,viability,"[15]; at 0.0195 µM, OCI-P5x cells, without rucaparib",95.9% (active)
same,viability,"[15]; at 0.0781 µM, OCI-C5x cells, with rucaparib 10 µM, 100% = cells with rucaparib alone",118% (inactive)
same,viability,"[15]; at 0.0781 µM, OCI-C5x cells, without rucaparib",111% (inactive)
same,viability,"[15]; at 0.0781 µM, OCI-P5x cells, with rucaparib 20 µM, 100% = cells with rucaparib alone",95% (active)
same,viability,"[15]; at 0.0781 µM, OCI-P5x cells, without rucaparib",99.9% (active)
same,viability,"[15]; at 0.313 µM, OCI-C5x cells, with rucaparib 10 µM, 100% = cells with rucaparib alone",123% (inactive)
same,viability,"[15]; at 0.313 µM, OCI-C5x cells, without rucaparib",113% (inactive)
same,viability,"[15]; at 0.313 µM, OCI-P5x cells, with rucaparib 20 µM, 100% = cells with rucaparib alone",93.2% (active)
same,viability,"[15]; at 0.313 µM, OCI-P5x cells, without rucaparib",99.5% (active)
same,viability,"[15]; at 1.25 µM, OCI-C5x cells, with rucaparib 10 µM, 100% = cells with rucaparib alone",126% (inactive)
same,viability,"[15]; at 1.25 µM, OCI-C5x cells, without rucaparib",117% (inactive)
same,viability,"[15]; at 1.25 µM, OCI-P5x cells, with rucaparib 20 µM, 100% = cells with rucaparib alone",89.1% (active)
same,viability,"[15]; at 1.25 µM, OCI-P5x cells, without rucaparib",104% (inactive)
same,viability,"[15]; at 5 µM, OCI-C5x cells, with rucaparib 10 µM, 100% = cells with rucaparib alone",60.6% (active)
same,viability,"[15]; at 5 µM, OCI-C5x cells, without rucaparib",21.7% (active)
same,viability,"[15]; at 5 µM, OCI-P5x cells, with rucaparib 20 µM, 100% = cells with rucaparib alone",1.9% (active)
same,viability,"[15]; at 5 µM, OCI-P5x cells, without rucaparib",12.8% (active)
same,z-score,[14],-1 (inactive)

# — PubChem BioAssay
